Measurements: PubChem BioAssay (NCI)
About 79,000 compounds went through this panel and 15% of them were active in at least one assay; those are over-represented in the sample as a whole. Rule as the data show it: active = growth inhibition above about 70%; inactive = the rest.

Experiments:
[1] = NCI Yeast Anticancer Drug Screen. Data for the rad50 strain (AID 155);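 also: 0% = growth of vehicle-only cultures of the same strain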; conditions: S. cerevisiae rad50 strain growth inhibition; at 50.0 µM; stronger effect = higher value
Summary of the method: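 Yeast carrying a defined DNA repair defect were exposed to test compounds, and growth was compared with vehicle-treated controls to give percent inhibition.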

[2] = NCI Yeast Anticancer Drug Screen. Data for the mec2-1 strain (AID 157); conditions: S. cerevisiae mec2-1 strain, at 50.0 µM, stronger effect = higher value
Summary of the method: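 Test agents were screened against the mec2-1 yeast strain, with defined DNA repair or cell cycle alteration. Growth was scored as inhibition against vehicle-only controls.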

[3] = NCI Yeast Anticancer Drug Screen. Data for the sgs1 mgt1 strain (AID 161);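 also: 0% = growth of cultures given vehicle only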; conditions: S. cerevisiae sgs1 mgt1 strain, at 50.0 µM, stronger effect = higher value
Summary of the method: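 Read-out: growth inhibition vs vehicle controls. Cells: mutant yeast strain deficient in DNA damage repair.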

[4] = NCI Yeast Anticancer Drug Screen. Data for the cln2 rad14 strain (AID 165);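 also: 0% = growth equal to vehicle treated cultures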; conditions: S. cerevisiae cln2 rad14 strain, at 50.0 µM, stronger effect = higher value
Summary of the method: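 Growth of compound-exposed yeast (cln2 rad14 genotype) measured and expressed as inhibition relative to vehicle.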

[5] = NCI Yeast Anticancer Drug Screen. Data for the bub3 strain (AID 167); conditions: S. cerevisiae bub3 mutant strain, at 50.0 µM, stronger effect = higher value
Summary of the method: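 Compounds were applied to a genetically altered yeast strain carrying a cell-cycle control defect. Growth inhibition was scored against vehicle-treated controls.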

[6] = NCI Yeast Anticancer Drug Screen. Data for the mlh1 rad18 strain (AID 175); conditions: S. cerevisiae mlh1 rad18 strain growth inhibition; at 50.0 µM; stronger effect = higher value
Summary of the method: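 In this whole-cell yeast screen, a strain with altered DNA damage repair is challenged with compound, and its growth is measured against matched vehicle-treated controls.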

Measured: growth inhibition

Nc1cc(C(Br)(Br)Br)nc2ccccc12
inactive: [1] 17.4% | [2] 7.45% | [3] 16.8% | [4] -0.2% | [5] -11% | [6] 31.8%

C[S+](C)CCOC(=O)C(=[N+]=[N-])c1ccc([N+](=O)[O-])cc1
inactive: [1] 32.5% | [2] 9.8% | [3] 44.3% | [4] 25.8% | [5] 9.9% | [6] 59.4%

OC(CI)C1OCOC(CI)C1O (stereo unspecified)
inactive: [1] -11.7% | [2] 3.65% | [3] 10.7% | [4] -26.5% | [5] -3.75% | [6] 16.4%

Cc1ccc(-c2cc(-c3ccco3)c(C#N)c(=O)[nH]2)cc1
inactive: [1] 13.5% | [2] -8.55% | [3] -13.5% | [4] 16.4% | [5] -10% | [6] 6.8%

CC(C)(O)/C(=N/O)c1ccc(-c2ccccc2)cc1
inactive: [1] -4.05% | [2] -18.3% | [3] 0.35% | [4] -16.1% | [5] 9.35% | [6] 10.8%

CC(=O)/C=C\c1cc(C)ccc1O
inactive: [1] 27.3% | [2] 22.1% | [3] 9.3% | [4] -35.7% | [5] 8.25% | [6] 12.6%

CC1(C)CC(O)CC(C)(C)N1.CC1(C)CC(O)CC(C)(C)N1.CC1(C)CC(O)CC(C)(C)N1.CC1(C)CC(O)CC(C)(C)N1.Cl.[Ti]
inactive: [1] -2.95% | [2] -4.45% | [3] 12.9% | [4] 17.8% | [5] 26.1% | [6] 10.5%

CCc1nnc(CC)n1NCCCC(=O)O
inactive: [1] 26.3% | [2] 24.2% | [3] 20.8% | [4] 18.2% | [5] 24.9% | [6] 15.7%

[N-]=[N+]=Nc1ccc2[nH]c3ccccc3c(=O)c2c1
inactive: [1] 17.9% | [2] -1.05% | [3] 16.9% | [4] -23.4% | [5] -16.9% | [6] 36.7%

CC1CCS(=O)(=O)C1 (stereo unspecified)
inactive: [1] -12.8% | [2] -23.1% | [3] -35.9% | [4] 6.8% | [5] -8.4% | [6] -10.1%

COc1ccccc1NC(=O)C(CC(C(=O)Nc1ccccc1OC)/C(C)=N/Nc1ccc([N+](=O)[O-])cc1[N+](=O)[O-])/C(C)=N/Nc1ccc([N+](=O)[O-])cc1[N+](=O)[O-] (stereo unspecified)
inactive: [1] 14.8% | [2] 4.95% | [3] 19.6% | [4] 10.6% | [5] 17.8% | [6] 32.4%

C=C(C)C(=O)O[C@H]1C[C@@]23O[C@@H]2CCC(=C[C@H]2OC(=O)C(=C)[C@H]12)COC3O (stereo partly specified)
inactive: [1] 16.8% | [2] -12.6% | [3] 14.8% | [4] 9.45% | [5] 7.7% | [6] -22.8%

Cc1cc(O)c(C(c2c(O)cc(C)c(Cl)c2C)C(Cl)(Cl)Cl)c(C)c1Cl
inactive: [1] 26.1% | [2] 21.9% | [3] 30.9% | [4] 39.6% | [5] 20.6% | [6] 18.2%

c1ccc(-c2ccc[n+](C[n+]3cccc(-c4ccccn4)c3)c2)nc1
inactive: [1] 10.2% | [2] -10.5% | [3] -22.9% | [4] -8.5% | [5] -3.8% | [6] 33.1%

COCC(Cl)/C(N)=N\S(=O)(=O)c1ccc(Cl)cc1 (stereo unspecified)
inactive: [1] 5.8% | [2] -17.4% | [3] 15.2% | [4] 14.8% | [5] 26.2% | [6] 4.95%

Cc1c(/C=N/NC(=O)c2ccc(Cl)cc2)c(=O)n(-c2ccccc2)n1C
inactive: [1] -43% | [2] -20.9% | [3] -53.4% | [4] -32.4% | [5] -52% | [6] -65.2%

CCOC(=O)C1CCC2c3[nH]c4ccccc4c3CCN2C1=O (stereo unspecified)
inactive: [1] -25.3% | [2] -39.8% | [3] -8.65% | [4] 1.6% | [5] 31.1% | [6] -20.9%

Clc1ccccc1CSc1cnnc(Cl)c1SCc1ccccc1Cl
inactive: [1] 28.6% | [2] 12.2% | [3] 31.6% | [4] 39.6% | [5] 5.2% | [6] 21.9%

O=[N+]([O-])c1cc2c(cc1Cl)C1C(C3C2C2(Cl)C(Cl)=C(Cl)C3(Cl)C2(Cl)Cl)C2(Cl)C(Cl)=C(Cl)C1(Cl)C2(Cl)Cl (stereo unspecified)
inactive: [1] 24.4% | [2] 9.6% | [3] 30.2% | [4] 24.2% | [5] 20.6% | [6] 18%

CC1CC(C)OC(C)(Cc2ccccc2)O1 (stereo unspecified)
inactive: [1] 23.8% | [2] 20.4% | [3] 25.6% | [4] -19.9% | [5] -2.15% | [6] -13.9%

CCOC(=O)CN=NNc1ccccc1C(C)=O
inactive: [1] 21.4% | [2] 7.45% | [3] 10.9% | [4] -3.3% | [5] 3.05% | [6] 38.4%

CCC1C(=O)N(C)c2ccccc21 (stereo unspecified)
inactive: [1] -2.15% | [2] -9.6% | [3] -10.1% | [4] 1.55% | [5] -19.3% | [6] 13.2%

CC(O)CCC(C)O (stereo unspecified)
inactive: [1] -19.1% | [2] -24.2% | [3] -4.5% | [4] -4.95% | [5] 1.85% | [6] 10.2%

CCN(CC)CCOc1ccc(N2Cc3cc(OC)c(OC)cc3C2=O)cc1
inactive: [1] -11.9% | [2] -7.45% | [3] -4.2% | [4] 13.5% | [5] 8.6% | [6] -13.8%

CC(=O)Nc1ccc(-c2cn3ccccc3n2)cc1
inactive: [1] 6.6% | [2] -1.5% | [3] 20.7% | [4] 25.6% | [5] 13.7% | [6] 21.8%

CC(C)(C)c1ccc(SC(=O)NCCCl)cc1
inactive: [1] -1.55% | [2] 23.9% | [3] 14.2% | [4] -31.1% | [5] -5.4% | [6] -11.2%

Cc1cc(=O)n(Cc2ccccc2)n1-c1ccccc1
inactive: [1] -11% | [2] 12.8% | [3] -0.4% | [4] 9.4% | [5] 1.2% | [6] -17%

CC(=O)Oc1c(C)cc2c(c1C)C(C)CN2C(C)=O (stereo unspecified)
inactive: [1] 3.95% | [2] -33.8% | [3] -24.6% | [4] -18.9% | [5] -22.4% | [6] -10.6%

CCOC(=O)c1cc2cc([N+](=O)[O-])ccc2[nH]1
inactive: [1] 10% | [2] 9.5% | [3] 0% | [4] 5.65% | [5] -7.2% | [6] 16.4%

CCN(CC)c1ccccc1C
inactive: [1] 21.1% | [2] 9.9% | [3] -5.2% | [4] -4.95% | [5] 2.25% | [6] -0.2%

Cc1cccc(O)c1
inactive: [1] -11.7% | [2] -9.8% | [3] -42% | [4] -16.4% | [5] -4.65% | [6] -39.2%

CC(C)OC(=O)C(=O)OC(C)C
inactive: [1] 14.3% | [2] 20.1% | [3] -24.3% | [4] 0.1% | [5] 0.85% | [6] 1.85%

C=CCCCC1(c2ccccc2)C(=O)Oc2ccccc21 (stereo unspecified)
inactive: [1] 29.6% | [2] 2.55% | [3] -0.55% | [4] 15.6% | [5] 12.8% | [6] -2.75%

c1ccc(C(c2ccccc2)c2cc(-c3cc(C(c4ccccc4)c4ccccc4)[nH]n3)n[nH]2)cc1
inactive: [1] -9.25% | [2] 21.4% | [3] -7.55% | [4] -28.6% | [5] -11.6% | [6] 6.25%

CCOC(=O)C1=C(C(C)=O)C(c2ccccc2[N+](=O)[O-])C(C(C)=O)=C(C(=O)OCC)N1
inactive: [1] -7.35% | [2] 10.4% | [3] -9.2% | [4] -6.85% | [5] -9% | [6] 9.25%

C=CC(O)C(O)C=C (stereo unspecified)
inactive: [1] 15.1% | [2] -9% | [3] 20.4% | [4] 8.25% | [5] 12.9% | [6] 17.2%

O=C1CCCC(=O)c2c(O)ccc(O)c21
inactive: [1] 4.4% | [2] -4.15% | [3] 9.5% | [4] -3.4% | [5] 10.7% | [6] 5.65%

CC(=O)OCCc1ccccc1C#N
inactive: [1] 7.35% | [2] 9.05% | [3] 9.3% | [4] -11.1% | [5] -4.25% | [6] 11.9%

CO[Si](C)(C)OC
inactive: [1] -6.65% | [2] -32% | [3] -7.15% | [4] 0.3% | [5] -6.15% | [6] -13.9%

CC(=O)Nc1cc(N)cc(C(=O)O)c1
inactive: [1] 37% | [2] -0.9% | [3] 9.15% | [4] 9.75% | [5] -33.9% | [6] -7.5%

CCCNC(=O)/C=C/C(=O)NCCC
inactive: [1] 8.55% | [2] -0.8% | [3] -1.55% | [4] -43.2% | [5] -6% | [6] 4.1%
